Laboratory results as given in PubChem BioAssay.
Calls of active or inactive are those of the source.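 Rule for the calls, unless noted: active = compounds whose cell count with miR-34 switched on is under 0.7 times the count with it off; inactive = the rest.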

How the values were obtained:
[1] = sensitizers of A549 cells to miR-34 induction, primary screen, imaging, A549 dox-inducible miR-34, nuclei and caspase counts (AID 1347080); details: A549 miR-34 inducible, Hoechst nuclei count, 48 h
[2] = survival rescue of mitochondrial mutant cells in low glucose, primary screen, MELAS cybrids, Rieske KO mouse fibroblasts, CellTiter-Glo (AID 1508586;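 active = mean z-score across replicates of 1.96 or higher in either the MELAS or the Rieske mutant cell line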;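 note: z relative to plate mean and SD of compound and empty wells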)
[3] = stronger effect = lower value, cell number ratio, induced over uninduced
[4] = measured here: relative caspase fold change +Dox/-Dox
[5] = measured here: total cells with miR-34 induction, stronger effect = lower value
[6] = measured here: total cells without miR-34 induction
[7] = MELAS cybrid survival, CellTiter-Glo 48 h, stronger effect = higher value
[8] = Rieske KO mouse fibroblast survival, CellTiter-Glo 72 h
Note: test concentration not given here.

| Structure (SMILES) | fold change [1, 3] | fold change [1, 4] | cell count [1, 5] | cell count [1, 6] | z-score [2, 7] | z-score [2, 8] |
| --- | --- | --- | --- | --- | --- | --- |
| CC(C)Oc1ccc(-c2cnc3c(-c4ccnc5ccccc45)cnn3c2)cc1 | 0.806 (inactive) | 0.45 | 5470 | 6780 | -0.164 (inactive) | 0.555 |
| C#C[C@@]1(O)CC[C@H]2[C@@H]3CCc4cc(OC)ccc4[C@@H]3CC[C@@]21C | 0.921 (inactive) | 0.824 | 7730 | 8400 | -0.343 (inactive) | 0.814 |
| CCOc1nc2cccc(C(=O)O)c2n1Cc1ccc(-c2ccccc2-c2noc(=O)[nH]2)cc1 | 0.988 (inactive) | 0.55 | 8580 | 8680 | -0.267 (inactive) | -0.0268 |
| OCC(O)C(O)CO (centres undefined) | 0.967 (inactive) | 0.463 | 8430 | 8720 | -0.193 (inactive) | -0.162 |
| CC1(C)CCC(c2ccc(Cl)cc2)=C(CN2CCN(c3ccc(C(=O)NS(=O)(=O)c4ccc(NC(CCN5CCOCC5)CSc5ccccc5)c(S(=O)(=O)C(F)(F)F)c4)cc3)CC2)C1 (centres undefined) | 1.03 (inactive) | 0.848 | 4260 | 4140 | 0.179 (inactive) | -2.71 |
| CCOC(=O)C(CCc1ccccc1)NC1CSC(c2cccs2)CN(CC(=O)O)C1=O (centres undefined) | 1.05 (inactive) | 0.5 | 8260 | 7900 | -0.343 (inactive) | -0.0675 |
| CC(NC(=O)Cc1cc(F)cc(F)c1)C(=O)NC1C(=O)N(C)c2ccccc2-c2ccccc21 (centres undefined) | 0.913 (inactive) | 0.674 | 8480 | 9280 | -0.38 (inactive) | 1.69 |
| CN(C)C(=O)c1ccc(S(=O)(=O)c2ccc(NC(=O)C(C)(O)C(F)(F)F)c(Cl)c2)cc1 (centres undefined) | 0.887 (inactive) | 0.601 | 6480 | 7310 | -0.391 (inactive) | -0.0234 |
| Brc1ccc(C2CN3CCSC3=N2)cc1 (centres undefined) | 0.957 (inactive) | 0.301 | 9050 | 9460 | -0.426 (inactive) | -0.0963 |
| CC(=O)[C@H]1CC[C@H]2[C@@H]3C=CC4=CC(=O)CC[C@@]4(C)[C@H]3CC[C@]12C | 0.894 (inactive) | 0.952 | 7680 | 8580 | -0.0223 (inactive) | -0.212 |
| N#CC(=C1SCC(c2ccc(Cl)cc2Cl)S1)n1ccnc1 (centres undefined) | 0.898 (inactive) | 1.64 | 8130 | 9050 | -0.162 (inactive) | -0.0913 |
| CCOC(=O)C(N)Cc1ccc(-c2cc(OC(c3ccc(Cl)cc3-n3ccc(C)n3)C(F)(F)F)nc(N)n2)cc1 (centres undefined) | 0.982 (inactive) | 0.783 | 8120 | 8260 | 0.073 (inactive) | 0.184 |
| O=C(Nc1ccccc1)Nc1ccc(-c2ccc(C(=O)C3CCCC3C(=O)O)cc2)cc1 (centres undefined) | 0.846 (inactive) | 0.729 | 9210 | 10900 | -0.239 (inactive) | 0.453 |
| Cc1cc2c(C(=O)NCC(C)c3ccccc3)c(O)c(O)cc2c(O)c1-c1c(C)cc2c(C(=O)NCC(C)c3ccccc3)c(O)c(O)cc2c1O (centres undefined) | 1.07 (inactive) | 0.503 | 2050 | 1910 | -0.836 (inactive) | -6.52 |
| CN1[C@@H]2CC[C@@H]1CC(OC(=O)C(O)c1ccccc1)C2 (some centres undefined) | 0.924 (inactive) | 0.78 | 8330 | 9020 | -0.279 (inactive) | -0.173 |
| C[C@]12CC[C@H]3c4ccc(O)cc4CC[C@H]3[C@@H]1CCC2O (some centres undefined) | 0.784 (inactive) | 0.957 | 6520 | 8310 | -0.389 (inactive) | -0.286 |
| CC(C)N(CCCNC(=O)Nc1ccc(C(C)(C)C)cc1)CC1OC(n2ccc3c(N)ncnc32)C(O)C1O (centres undefined) | 0.885 (inactive) | 0.359 | 8440 | 9540 | -0.287 (inactive) | 0.555 |
| CC(=CC(=O)Nc1ccccc1C(=O)O)c1ccc2ccccc2c1 | 0.983 (inactive) | 1.42 | 7300 | 7430 | -0.436 (inactive) | 0.934 |
| CC(C)(C(=O)NCC(F)(F)C(F)(F)F)C(=O)NC1C(=O)Nc2ccccc2-c2ccccc21 (centres undefined) | 0.97 (inactive) | 0.87 | 7630 | 7860 | -0.378 (inactive) | 0.321 |
| CC1OC(Oc2c(-c3cc(O)c(O)c(O)c3)oc3cc(O)cc(O)c3c2=O)C(O)C(O)C1O (centres undefined) | 0.976 (inactive) | 1.01 | 8230 | 8430 | -0.43 (inactive) | -0.277 |
| C#C[C@@]1(O)CC[C@H]2[C@@H]3CCc4cc(O)ccc4[C@@H]3CC[C@@]21C | 0.952 (inactive) | 0.969 | 6120 | 6420 | 0.773 (inactive) | 0.776 |
| O=C(NN=Cc1ccc(O)c(O)c1)c1cc2ccccc2cc1O | 0.949 (inactive) | 0.497 | 8120 | 8550 | -0.481 (inactive) | 0.559 |

| Structure (SMILES) | fold change [1, 3] | fold change [1, 4] | cell count [1, 5] | cell count [1, 6] | z-score [2, 7] | z-score [2, 8] |
| --- | --- | --- | --- | --- | --- | --- |
| CC1(C)C=C(CN2CC(=Cc3ccc(F)cc3)C(=O)C(=Cc3ccc(F)cc3)C2)C(C)(C)N1O | 0.876 (inactive) | 0.446 | 6830 | 7800 | -0.493 (inactive) | -2.15 |
| C=C1C(=CC=C2CCC[C@@]3(C)[C@H]2CC[C@H]3C(C)C=CC(C)C(C)C)CC(O)CC1O (some centres undefined) | 0.932 (inactive) | 0.78 | 7360 | 7890 | -0.45 (inactive) | 1.18 |
| CCC(C)C(=O)OC1CC(C)C=C2C=CC(C)C(CCC3CC(O)CC(=O)O3)[C@H]21 (some centres undefined) | 1.2 (inactive) | 0.613 | 3590 | 2990 | -0.367 (inactive) | -1.71 |
| CCCC(=O)Nc1cccc(NC(=O)c2ccccc2Br)c1 | 0.957 (inactive) | 0.928 | 7570 | 7910 | -0.112 (inactive) | -0.0371 |
| COC1C[C@H]2CCC(C)[C@@](O)(O2)C(=O)C(=O)N2CCCC[C@H]2C(=O)OC(C(C)CC2CCC(OC(=O)C(C)(CO)CO)C(OC)C2)CC(=O)C(C)C=C(C)C(O)C(OC)C(=O)C(C)CC(C)C=CC=CC=C1C (some centres undefined) | 1.08 (inactive) | 0.974 | 3980 | 3690 | 0.432 (inactive) | 0.402 |
| CC[C@]1(O)C[C@@H]2CN(CCc3c([nH]c4ccccc34)[C@@](C(=O)OC)(c3cc4c(cc3OC)N(C=O)[C@@H]3[C@@]45CCN4CC=C[C@@](CC)(C(OC(C)=O)[C@]3(O)C(=O)OC)[C@H]45)C2)C1 (some centres undefined) | 1.22 (inactive) | 0.801 | 1340 | 1100 | 0.317 (inactive) | -1.38 |
| Nc1nc2c(ncn2C2OC(CO)C(O)C2O)c(=O)[nH]1 (centres undefined) | 0.891 (inactive) | 0.755 | 8140 | 9140 | -0.357 (inactive) | -0.0165 |
| CN(C)C(CCOc1cccc2ccccc12)c1ccccc1 (centres undefined) | 0.873 (inactive) | 1.7 | 6850 | 7850 | -0.416 (inactive) | 0.392 |
| COC1CC2CCC(C)[C@@](O)(O2)C(=O)C(=O)N2CCCCC2C(=O)OC(C(C)CC2CCC(O)C(OC)C2)CC(=O)C(C)C=C(C)C(O)C(OC)C(=O)C(C)CC(C)C=CC=CC=C1C (some centres undefined) | 0.994 (inactive) | 1.19 | 4070 | 4090 | 0.132 | 2.33 |
| CC1=C(C(=O)O)N2C(=O)C(NC(=O)C(N)c3ccccc3)[C@@H]2SC1 (some centres undefined) | 0.987 (inactive) | 0.849 | 7060 | 7150 | -0.417 (inactive) | 0.0723 |
| Cn1nccc1-c1cc(C(=O)NCc2ccc(S(C)(=O)=O)cn2)c(=O)n(-c2cccc(C(F)(F)F)c2)c1 | 0.851 (inactive) | 0.538 | 8120 | 9540 | -0.549 (inactive) | 0.346 |
| CC1CNc2c(cccc2S(=O)(=O)N[C@@H](CCCN=C(N)N)C(=O)N2CCC(C)CC2C(=O)O)C1 (some centres undefined) | 0.97 (inactive) | 0.669 | 7750 | 7990 | -0.261 (inactive) | -0.0788 |
| CCC(C)CC(C)CCCCCCCCC(=O)NC1CC(O)C(NCCN)NC(=O)[C@@H]2C(O)CCN2C(=O)[C@@H](C(O)CCN)NC(=O)[C@H](C(O)C(O)c2ccc(O)cc2)NC(=O)[C@@H]2CC(O)CN2C(=O)[C@H](C(C)O)NC1=O (some centres undefined) | 0.95 (inactive) | 0.316 | 7980 | 8400 | -0.141 (inactive) | 0.0344 |
| CNC(=O)c1cccc(-c2ccc3c(N4CCOCC4C)nc(N4CCOCC4C)nc3n2)c1 (centres undefined) | 1 (inactive) | 0.416 | 3420 | 3410 | 3.83 (active) | -2.15 |
| O=C1CCC[C@@H]2[C@@H]3CCC[N+]4([O-])CCC[C@H](CN12)[C@@H]34 (some centres undefined) | 0.977 (inactive) | 0.789 | 9620 | 9840 | -0.359 (inactive) | 0.579 |
| COc1cc(C2Oc3cc(C4Oc5cc(O)cc(O)c5C(=O)C4O)ccc3OC2CO)ccc1O (centres undefined) | 0.923 (inactive) | 0.695 | 9600 | 10400 | -0.412 (inactive) | 0.872 |
| CC(NC(=O)C(O)C(C)C)C(=O)NC1C(=O)N(C)CCc2ccccc21 (centres undefined) | 0.932 (inactive) | 0.791 | 7480 | 8020 | -0.185 (inactive) | -1.14 |
| CC1CN(CC(=O)Nc2ccc3c(c2)Cc2cccc(-c4cc(=O)cc(N5CCOCC5)o4)c2S3)CC(C)O1 (centres undefined) | 0.994 (inactive) | 1.1 | 5760 | 5800 | 2.51 (active) | 1.29 |
| C[N+]1(C)[C@@H]2CC(OC(=O)C(O)(c3cccs3)c3cccs3)C[C@H]1C1OC12 (some centres undefined) | 0.933 (inactive) | 0.479 | 9300 | 9960 | -0.398 (inactive) | -0.0197 |
| CC(Cc1cc2c(c(C(N)=O)c1)N(CCCO)CC2)NCCOc1ccccc1OCC(F)(F)F (centres undefined) | 0.869 (inactive) | 0.814 | 6950 | 8000 | -0.42 (inactive) | -0.511 |
| CC(C)(Oc1ccc(Cl)cc1)C(=O)OCCOC(=O)c1cccnc1 | 0.919 (inactive) | 0.391 | 8570 | 9330 | -0.212 (inactive) | -0.266 |
| O=C(NC1CCN(CCCCC2(C(=O)NCC(F)(F)F)c3ccccc3-c3ccccc32)CC1)c1ccccc1-c1ccc(C(F)(F)F)cc1 | 1.05 (inactive) | 0.667 | 3960 | 3780 | -0.492 (inactive) | -0.827 |
